According to PubChem BioAssay AID1159580 (chemical genetic matrix, 2015):
About 2,000 (36%) of roughly 5,500 compounds were called active. Another 18% or so got no clear call; they are omitted. This is one part of the list. A number with no mark means an inactive call. No stated cut-off is given here; in the data, active means normalized growth mostly below about 0.91 (no sharp cut-off); inconclusive means no clear call, values can overlap the other calls; inactive means mostly above about 0.92.

Assay: chemical genetic growth profiling, strain panel (AID 1159580);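 further: tested at 20 µM; growth read once vehicle control cultures reached saturation at 30 °C; 1 = growth at the plate median or of vehicle wells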
Conditions: S. cerevisiae deletion strains, growth OD

For `CC12CCC(=O)C=C1CCc1ccccc12` (configuration not stated), the normalized growth (locus YAL021C, strain ccr4, stronger effect = lower value) was 0.992, the normalized growth (locus YAL026C, strain drs2, stronger effect = lower value) was 0.985 and the normalized growth (locus YAL030W, strain snc1, stronger effect = lower value) was 0.984. The normalized growth (locus YBL061C, strain skt5, stronger effect = lower value) was 0.981, the normalized growth (locus YBR009C, strain hhf1, stronger effect = lower value) was 0.985 and the normalized growth (locus YBR023C, strain chs3, stronger effect = lower value) was 0.979. For the same compound, the normalized growth (locus YBR171W, strain sec66, stronger effect = lower value) was 0.972, the normalized growth (locus YBR231C, strain swc5, stronger effect = lower value) was 0.985 and the normalized growth (locus YBR279W, strain paf1, stronger effect = lower value) was 0.985. It also gave a normalized growth (locus YCL011C, strain gbp2, stronger effect = lower value) of 0.997, a normalized growth (locus YCL016C, strain dcc1, stronger effect = lower value) of 0.978 and a normalized growth (locus YCL061C, strain MRC1, stronger effect = lower value) of 0.977. It also gave a normalized growth (locus YCL069W, strain vba3, stronger effect = lower value) of 0.986, a normalized growth (locus YCR088W, strain abp1, stronger effect = lower value) of 0.966 and a normalized growth (locus YDL005C, strain med2, stronger effect = lower value) of 0.985. It also gave a normalized growth (locus YDL040C, strain nat1, stronger effect = lower value) of 0.967, a normalized growth (locus YDR001C, strain nth1, stronger effect = lower value) of 0.967 and a normalized growth (locus YDR069C, strain doa4, stronger effect = lower value) of 0.984. It also gave a normalized growth (locus YDR137W, strain rgp1, stronger effect = lower value) of 1.05, a normalized growth (locus YDR159W, strain sac3, stronger effect = lower value) of 0.955 and a normalized growth (locus YDR195W, strain ref2) of 0.947. The normalized growth (locus YDR297W, strain sur2, stronger effect = lower value) was 0.978, the normalized growth (locus YDR334W, strain swr1, stronger effect = lower value) was 0.959 and the normalized growth (locus YDR335W, strain msn5, stronger effect = lower value) was 0.978. The normalized growth (locus YDR392W, strain spt3, stronger effect = lower value) was 0.825, the normalized growth (locus YEL003W, strain gim4, stronger effect = lower value) was 0.981 and the normalized growth (locus YEL037C, strain rad23, stronger effect = lower value) was 0.972. It also gave a normalized growth (locus YEL061C, strain CIN8 (second series), stronger effect = lower value) of 0.966, a normalized growth (locus YER015W, strain faa2, stronger effect = lower value) of 0.986 and a normalized growth (locus YER016W, strain bim1, stronger effect = lower value) of 0.972. The normalized growth (locus YER111C, strain swi4, stronger effect = lower value) was 0.972, the normalized growth (locus YER155C, strain BEM2 (second series), stronger effect = lower value) was 0.849 (active) and the normalized growth (locus YFR010W, strain ubp6, stronger effect = lower value) was 0.99. The normalized growth (locus YGL167C, strain pmr1, stronger effect = lower value) was 0.97, the normalized growth (locus YGL173C, strain kem1, stronger effect = lower value) was 0.985 and the normalized growth (locus YGL227W, strain vid30, stronger effect = lower value) was 0.979. It also gave a normalized growth (locus YGL240W, strain doc1, stronger effect = lower value) of 0.925, a normalized growth (locus YGL253W, strain hxk2, stronger effect = lower value) of 0.98 and a normalized growth (locus YHR013C, strain ard1, stronger effect = lower value) of 0.941. It also gave a normalized growth (locus YHR027C, strain rpn1, stronger effect = lower value) of 0.994, a normalized growth (locus YHR142W, strain chs7, stronger effect = lower value) of 0.978 and a normalized growth (locus YJL092W, strain hpr5, stronger effect = lower value) of 0.974. The normalized growth (locus YJL095W, strain BCK1 (second series), stronger effect = lower value) was 0.994, the normalized growth (locus YJL115W, strain asf1, stronger effect = lower value) was 0.977 and the normalized growth (locus YJL129C, strain trk1, stronger effect = lower value) was 0.964. For the same compound, the normalized growth (locus YJL154C, strain vps35, stronger effect = lower value) was 0.972, the normalized growth (locus YJL164C, strain tpk1, stronger effect = lower value) was 0.984 and the normalized growth (locus YJL166W, strain qcr8, stronger effect = lower value) was 0.977. For the same compound, the normalized growth (locus YJL187C, strain SWE1, stronger effect = lower value) was 0.982, the normalized growth (locus YKL160W, strain elf1, stronger effect = lower value) was 1 and the normalized growth (locus YKR026C, strain gcn3, stronger effect = lower value) was 0.951. The normalized growth (locus YKR091W, strain srl3, stronger effect = lower value) was 0.971, the normalized growth (locus YLL001W, strain dnm1, stronger effect = lower value) was 0.968 and the normalized growth (locus YLL026W, stronger effect = lower value) was 0.979. The normalized growth (locus YLL041C, strain sdh2, stronger effect = lower value) was 0.973, the normalized growth (locus YLR027C, strain aat2, stronger effect = lower value) was 0.99 and the normalized growth (locus YLR221C, strain rsa3, stronger effect = lower value) was 1.01. It also gave a normalized growth (locus YLR258W, strain gsy2, stronger effect = lower value) of 0.992, a normalized growth (locus YLR262C, strain YPT6 (second series), stronger effect = lower value) of 1.07 and a normalized growth (locus YLR320W, strain mms22, stronger effect = lower value) of 0.973. For the same compound, the normalized growth (locus YLR342W, strain FKS1, stronger effect = lower value) was 0.977, the normalized growth (locus YLR357W, strain rsc2, stronger effect = lower value) was 0.844 (active) and the normalized growth (locus YLR370C, strain arc18, stronger effect = lower value) was 0.984. The normalized growth (locus YLR384C, strain iki3, stronger effect = lower value) was 0.972, the normalized growth (locus YML120C, strain ndi1, stronger effect = lower value) was 0.984 and the normalized growth (locus YMR058W, strain fet3, stronger effect = lower value) was 0.982. The normalized growth (locus YMR125W, strain sto1, stronger effect = lower value) was 0.969, the normalized growth (locus YMR129W, stronger effect = lower value) was 0.983 and the normalized growth (locus YMR205C, strain PFK2, stronger effect = lower value) was 0.985. For the same compound, the normalized growth (locus YMR231W, strain pep5, stronger effect = lower value) was 0.977, the normalized growth (locus YNL071W, strain lat1, stronger effect = lower value) was 0.978 and the normalized growth (locus YNL209W, strain ssb2, stronger effect = lower value) was 0.989. The normalized growth (locus YNL248C, strain rpa49, stronger effect = lower value) was 0.951, the normalized growth (locus YNL322C, strain KRE1 (second series), stronger effect = lower value) was 0.962 and the normalized growth (locus YNR049C, strain mso1, stronger effect = lower value) was 0.98. The normalized growth (locus YOR001W, strain rrp6, stronger effect = lower value) was 0.994, the normalized growth (locus YOR070C, strain gyp1, stronger effect = lower value) was 0.992 and the normalized growth (locus YOR080W, strain dia2, stronger effect = lower value) was 0.974. For the same compound, the normalized growth (locus YOR083W, strain WHI5, stronger effect = lower value) was 1, the normalized growth (locus YOR106W, strain vam3, stronger effect = lower value) was 1 and the normalized growth (locus YOR265W, strain rbl2, stronger effect = lower value) was 0.984. The normalized growth (locus YOR270C, strain vph1, stronger effect = lower value) was 0.931, the normalized growth (locus YOR290C, strain snf2, stronger effect = lower value) was 0.933 and the normalized growth (locus YPL051W, strain arl3, stronger effect = lower value) was 0.994. The normalized growth (locus YPL078C, strain atp4, stronger effect = lower value) was 0.977, the normalized growth (locus YPL106C, strain sse1, stronger effect = lower value) was 0.973 and the normalized growth (locus YPL240C, strain hsp82, stronger effect = lower value) was 0.985.

For `C[C@]12CCC(=O)C=C1CCc1ccc(O)cc12`, the normalized growth (locus YBR021W, strain FUR4, stronger effect = lower value) was 1.03, the normalized growth (locus YBR229C, strain ROT2, stronger effect = lower value) was 1 and the normalized growth (locus YCL029C, strain bik1, stronger effect = lower value) was 0.992. The normalized growth (locus YDL035C, strain GPR1, stronger effect = lower value) was 1.04, the normalized growth (locus YDL074C, strain BRE1, stronger effect = lower value) was 1.04 and the normalized growth (locus YDL101C, strain DUN1, stronger effect = lower value) was 1.01. For the same compound, the normalized growth (locus YDL134C, strain PPH21, stronger effect = lower value) was 1, the normalized growth (locus YDL185W, strain tfp1, stronger effect = lower value) was 0.992 and the normalized growth (locus YDL192W, strain arf1, stronger effect = lower value) was 0.998. For the same compound, the normalized growth (locus YDR101C, strain arx1, stronger effect = lower value) was 0.984, the normalized growth (locus YDR150W, strain NUM1, stronger effect = lower value) was 1 and the normalized growth (locus YDR162C, strain NBP2, stronger effect = lower value) was 1.01. It also gave a normalized growth (locus YDR318W, strain mcm21, stronger effect = lower value) of 0.986, a normalized growth (locus YDR388W, stronger effect = lower value) of 0.991 and a normalized growth (locus YDR502C, strain sam2, stronger effect = lower value) of 0.968. The normalized growth (locus YEL061C, strain CIN8, stronger effect = lower value) was 1, the normalized growth (locus YER110C, stronger effect = lower value) was 0.982 and the normalized growth (locus YER155C, strain BEM2, stronger effect = lower value) was 0.996. The normalized growth (locus YER167W, strain BCK2, stronger effect = lower value) was 1.02, the normalized growth (locus YGL078C, strain dbp3, stronger effect = lower value) was 0.995 and the normalized growth (locus YGL086W, strain mad1, stronger effect = lower value) was 0.982. For the same compound, the normalized growth (locus YGL248W, strain PDE1, stronger effect = lower value) was 0.996, the normalized growth (locus YGR078C, strain PAC10, stronger effect = lower value) was 0.998 and the normalized growth (locus YGR135W, strain pre9, stronger effect = lower value) was 0.973. The normalized growth (locus YGR252W, strain gcn5, stronger effect = lower value) was 0.961, the normalized growth (locus YHR030C, strain SLT2, stronger effect = lower value) was 1.01 and the normalized growth (locus YHR079C, strain IRE1 (second series), stronger effect = lower value) was 0.989. The normalized growth (locus YHR094C, strain hxt1, stronger effect = lower value) was 0.993, the normalized growth (locus YHR129C, strain ARP1, stronger effect = lower value) was 1 and the normalized growth (locus YHR200W, strain rpn10, stronger effect = lower value) was 0.989. For the same compound, the normalized growth (locus YIL066C, strain RNR3, stronger effect = lower value) was 1.02, the normalized growth (locus YIL073C, strain SPO22, stronger effect = lower value) was 1.04 and the normalized growth (locus YIL125W, strain kgd1, stronger effect = lower value) was 0.987. The normalized growth (locus YIR030C, strain dcg1, stronger effect = lower value) was 1.01, the normalized growth (locus YJL095W, strain BCK1, stronger effect = lower value) was 1 and the normalized growth (locus YJL134W, strain LCB3, stronger effect = lower value) was 1.01. The normalized growth (locus YJL168C, strain set2, stronger effect = lower value) was 0.987, the normalized growth (locus YJL187C, strain SWE1 (second series), stronger effect = lower value) was 1 and the normalized growth (locus YJR043C, strain POL32, stronger effect = lower value) was 1.01. The normalized growth (locus YKL009W, strain mrt4, stronger effect = lower value) was 1.03, the normalized growth (locus YKL068W, stronger effect = lower value) was 0.991 and the normalized growth (locus YKL085W, strain MDH1 (second series), stronger effect = lower value) was 0.999. It also gave a normalized growth (locus YKL085W, strain MDH1, stronger effect = lower value) of 0.999, a normalized growth (locus YKL190W, strain CNB1, stronger effect = lower value) of 1.01 and a normalized growth (locus YKR001C, strain vps1, stronger effect = lower value) of 0.977. The normalized growth (locus YLR039C, strain RIC1, stronger effect = lower value) was 1.06, the normalized growth (locus YLR058C, strain SHM2, stronger effect = lower value) was 1.02 and the normalized growth (locus YLR102C, strain apc9, stronger effect = lower value) was 0.994. For the same compound, the normalized growth (locus YLR262C, strain YPT6, stronger effect = lower value) was 1.07, the normalized growth (locus YLR268W, strain sec22, stronger effect = lower value) was 0.98 and the normalized growth (locus YLR342W, strain FKS1 (second series), stronger effect = lower value) was 0.997. It also gave a normalized growth (locus YLR371W, strain rom2, stronger effect = lower value) of 0.994, a normalized growth (locus YLR418C, strain cdc73, stronger effect = lower value) of 0.982 and a normalized growth (locus YML016C, strain PPZ1, stronger effect = lower value) of 1.01. The normalized growth (locus YML032C, strain rad52, stronger effect = lower value) was 0.982, the normalized growth (locus YML124C, strain tub3, stronger effect = lower value) was 0.979 and the normalized growth (locus YMR078C, strain ctf18, stronger effect = lower value) was 0.987. For the same compound, the normalized growth (locus YMR223W, strain ubp8, stronger effect = lower value) was 0.988, the normalized growth (locus YMR307W, strain GAS1, stronger effect = lower value) was 1.04 and the normalized growth (locus YNL067W, strain RPL9B, stronger effect = lower value) was 0.999. It also gave a normalized growth (locus YNL233W, strain BNI4, stronger effect = lower value) of 0.99, a normalized growth (locus YNL250W, strain rad50, stronger effect = lower value) of 1.01 and a normalized growth (locus YNL271C, strain bni1, stronger effect = lower value) of 0.982. For the same compound, the normalized growth (locus YNL298W, strain CLA4, stronger effect = lower value) was 0.987, the normalized growth (locus YNL307C, strain MCK1, stronger effect = lower value) was 0.983 and the normalized growth (locus YNR052C, strain pop2, stronger effect = lower value) was 0.982. It also gave a normalized growth (locus YOL012C, strain htz1) of 1.09, a normalized growth (locus YOL147C, strain pex11, stronger effect = lower value) of 0.994 and a normalized growth (locus YOR061W, strain CKA2, stronger effect = lower value) of 1.03. For the same compound, the normalized growth (locus YOR069W, strain VPS5, stronger effect = lower value) was 1.01, the normalized growth (locus YOR136W, strain idh2, stronger effect = lower value) was 0.97 and the normalized growth (locus YOR144C, strain elg1, stronger effect = lower value) was 0.985. For the same compound, the normalized growth (locus YOR184W, strain ser1, stronger effect = lower value) was 1.03, the normalized growth (locus YOR316C, strain cot1, stronger effect = lower value) was 0.99 and the normalized growth (locus YPL241C, strain CIN2, stronger effect = lower value) was 1. It also gave a normalized growth (locus YPR119W, strain clb2, stronger effect = lower value) of 0.986, a normalized growth (locus YPR141C, strain kar3, stronger effect = lower value) of 0.994 and a normalized growth (locus YPR163C, strain tif3, stronger effect = lower value) of 0.984. It also gave a normalized growth (locus YPR167C, strain met16, stronger effect = lower value) of 0.987 and a normalized growth (strain wtn01, stronger effect = lower value) of 0.992.
